# Results taken from ChEMBL document CHEMBL3988442, “University of Dundee, Small-Polar-MMV Screening Library” (2021).
# For some of these results: Potency and affinity values are given separately.
# What was measured:
# Parameters in all cases: scale not given: direction of the effect not stated beside the values
# [1] = target: Protein translocase subunit SecA (Escherichia coli (strain K12)) (UniProt P10408); assay: Assay to Identify E. coli SecA ATPase Inhibitors; type: functional; settings: 30 µM
# Chain of Protein translocase subunit SecA (Escherichia coli (strain K12)) (P10408 whole entry): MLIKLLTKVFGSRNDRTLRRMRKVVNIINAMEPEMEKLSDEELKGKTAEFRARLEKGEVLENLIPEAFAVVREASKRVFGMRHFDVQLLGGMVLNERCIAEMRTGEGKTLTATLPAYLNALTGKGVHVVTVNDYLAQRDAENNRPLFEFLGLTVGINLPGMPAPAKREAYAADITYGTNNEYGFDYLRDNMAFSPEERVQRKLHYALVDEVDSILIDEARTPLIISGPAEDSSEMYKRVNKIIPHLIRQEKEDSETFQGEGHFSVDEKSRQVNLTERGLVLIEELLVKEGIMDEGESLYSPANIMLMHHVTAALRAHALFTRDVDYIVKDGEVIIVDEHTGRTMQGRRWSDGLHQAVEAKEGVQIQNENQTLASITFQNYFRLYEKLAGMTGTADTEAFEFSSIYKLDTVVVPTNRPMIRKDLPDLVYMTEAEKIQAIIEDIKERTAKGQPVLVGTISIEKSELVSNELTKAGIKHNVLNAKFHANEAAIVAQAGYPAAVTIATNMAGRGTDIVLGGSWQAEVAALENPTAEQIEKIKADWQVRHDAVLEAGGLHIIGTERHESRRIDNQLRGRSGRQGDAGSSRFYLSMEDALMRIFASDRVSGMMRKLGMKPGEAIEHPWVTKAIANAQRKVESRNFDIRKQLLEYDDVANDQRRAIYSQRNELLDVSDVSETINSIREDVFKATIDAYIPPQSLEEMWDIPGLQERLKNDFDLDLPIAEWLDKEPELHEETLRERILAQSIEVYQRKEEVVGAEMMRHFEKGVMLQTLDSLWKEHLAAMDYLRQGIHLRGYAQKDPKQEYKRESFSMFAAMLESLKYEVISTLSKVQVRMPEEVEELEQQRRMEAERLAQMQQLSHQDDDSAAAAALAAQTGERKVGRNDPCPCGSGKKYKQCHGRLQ
# [2] = target: T1, Ubiquitin-activating enzyme e1, putative (Leishmania donovani (strain BPK282A1)) (UniProt E9BSI1); assay: Leishmania donovani Ubiquitin Activating Enzyme (LdE1); type: functional; settings: 30 µM
# T1 sequence (whole entry): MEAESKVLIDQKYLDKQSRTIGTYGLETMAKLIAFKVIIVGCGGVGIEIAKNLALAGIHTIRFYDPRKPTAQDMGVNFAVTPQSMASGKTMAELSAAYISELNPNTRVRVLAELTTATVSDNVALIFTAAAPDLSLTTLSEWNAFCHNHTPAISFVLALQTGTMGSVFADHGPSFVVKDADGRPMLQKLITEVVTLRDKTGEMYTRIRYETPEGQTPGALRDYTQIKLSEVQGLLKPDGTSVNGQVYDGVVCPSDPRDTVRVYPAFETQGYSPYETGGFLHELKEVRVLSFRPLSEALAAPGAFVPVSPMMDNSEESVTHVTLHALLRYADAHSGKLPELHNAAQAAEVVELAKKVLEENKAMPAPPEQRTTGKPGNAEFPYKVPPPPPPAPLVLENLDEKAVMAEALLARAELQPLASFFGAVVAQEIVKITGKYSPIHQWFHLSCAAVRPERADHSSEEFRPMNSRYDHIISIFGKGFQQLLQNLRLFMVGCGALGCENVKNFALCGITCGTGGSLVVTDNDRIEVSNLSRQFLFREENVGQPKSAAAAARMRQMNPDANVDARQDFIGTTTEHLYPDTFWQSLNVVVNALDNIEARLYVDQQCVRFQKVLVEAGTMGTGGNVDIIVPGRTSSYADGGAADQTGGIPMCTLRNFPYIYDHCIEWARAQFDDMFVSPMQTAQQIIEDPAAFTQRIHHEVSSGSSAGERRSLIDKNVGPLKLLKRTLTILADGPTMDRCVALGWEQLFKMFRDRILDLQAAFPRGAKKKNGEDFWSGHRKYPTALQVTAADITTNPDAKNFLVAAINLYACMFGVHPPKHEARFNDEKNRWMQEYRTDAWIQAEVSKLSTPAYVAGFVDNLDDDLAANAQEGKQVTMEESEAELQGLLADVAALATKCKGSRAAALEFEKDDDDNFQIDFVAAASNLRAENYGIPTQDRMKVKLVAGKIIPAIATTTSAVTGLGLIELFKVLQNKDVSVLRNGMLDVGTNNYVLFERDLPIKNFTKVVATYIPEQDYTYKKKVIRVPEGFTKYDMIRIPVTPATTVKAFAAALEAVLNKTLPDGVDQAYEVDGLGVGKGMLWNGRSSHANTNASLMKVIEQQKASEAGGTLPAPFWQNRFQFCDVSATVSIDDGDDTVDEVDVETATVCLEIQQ
# [3] = target: AMP-activated protein kinase, AMPK (Homo sapiens) (UniProt P54646+O43741+P54619+Q9UGJ0+Q9Y478+Q13131+Q9UGI9); assay: AMP-dependent Kinase enzyme assay. An in vitro enzyme assay that detects ADP turnover that is directly proportional to AMPK activity. This uses naive AMPK that is activated during the assay with MK-8722; type: functional; settings: 30 µM
# [4] = target: Sialic acid-binding Ig-like lectin 9 (Homo sapiens) (UniProt Q9Y336); assay: Hs-Siglec9 ALPHAscreen SOP 20170721; settings: 10 µM
# Chain of Sialic acid-binding Ig-like lectin 9 (Homo sapiens) (Q9Y336 whole entry): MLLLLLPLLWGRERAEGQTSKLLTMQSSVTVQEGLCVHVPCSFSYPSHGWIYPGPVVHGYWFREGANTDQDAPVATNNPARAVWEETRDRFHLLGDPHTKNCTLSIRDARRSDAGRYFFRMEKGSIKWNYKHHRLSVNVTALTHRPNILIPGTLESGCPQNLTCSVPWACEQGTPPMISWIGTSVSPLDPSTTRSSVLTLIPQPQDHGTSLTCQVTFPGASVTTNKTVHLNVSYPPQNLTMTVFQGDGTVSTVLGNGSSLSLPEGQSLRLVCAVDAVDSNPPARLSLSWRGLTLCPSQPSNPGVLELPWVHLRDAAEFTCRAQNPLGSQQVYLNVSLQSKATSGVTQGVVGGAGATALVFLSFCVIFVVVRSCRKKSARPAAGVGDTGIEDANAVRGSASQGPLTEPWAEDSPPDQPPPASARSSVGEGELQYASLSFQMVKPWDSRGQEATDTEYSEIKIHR
# Trypanosoma cruzi = assay: Trypanosoma cruzi phosphomannomutase and mannose-1-phosphate guanylyltransferase assay; type: functional; settings: 10 µM
# [5] = target: T2, Arginase-2, mitochondrial (Homo sapiens) (UniProt P78540); assay: in vitro enzyme assay to detect the production of urea directly proportional to the activity of Arginase II; type: functional; settings: 33.3 µM; note: in the data most compounds retested in dose-response had high values
# T2 sequence (whole entry): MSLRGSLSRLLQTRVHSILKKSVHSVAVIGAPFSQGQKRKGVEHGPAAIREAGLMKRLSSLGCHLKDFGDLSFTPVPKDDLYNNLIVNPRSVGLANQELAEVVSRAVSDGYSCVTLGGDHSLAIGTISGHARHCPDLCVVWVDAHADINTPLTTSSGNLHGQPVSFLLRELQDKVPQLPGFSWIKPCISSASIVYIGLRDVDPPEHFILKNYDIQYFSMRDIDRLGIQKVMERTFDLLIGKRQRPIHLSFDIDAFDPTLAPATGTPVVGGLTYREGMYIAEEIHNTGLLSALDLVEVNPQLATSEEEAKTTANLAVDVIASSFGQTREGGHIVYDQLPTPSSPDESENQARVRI
# [6] = target: T3, Proteasome subunit beta (Trypanosoma cruzi) (UniProt O96673); assay: Trypanosoma cruzi proteasome chymotrypsin-like activity (TcProtChymo) assay.; note: in the data most compounds retested in dose-response had high values; type: functional; settings: 9.37 µM
# T3 sequence (whole entry): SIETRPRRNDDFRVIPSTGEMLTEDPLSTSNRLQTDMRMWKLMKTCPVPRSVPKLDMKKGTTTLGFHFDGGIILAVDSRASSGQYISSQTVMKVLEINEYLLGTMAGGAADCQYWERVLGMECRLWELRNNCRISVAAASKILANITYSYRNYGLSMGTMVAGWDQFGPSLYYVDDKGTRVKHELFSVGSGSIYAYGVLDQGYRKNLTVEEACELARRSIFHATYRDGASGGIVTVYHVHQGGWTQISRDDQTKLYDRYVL
# Homo sapiens = organism: Homo sapiens; assay: To identify inhibition of the IFN signalling (Jak-Stat) pathway via expression of an eGFP reporter gene under the control of an IFN-stimulated response element (ISRE) containing MxA promoter.; type: functional; settings: 30 µM
# [7] = target: T4, Tyrosyl-tRNA synthetase, putative (Trypanosoma cruzi (strain CL Brener)) (UniProt Q4DSP6); assay: Trypanosoma cruzi tyrosyl tRNA synthetase (TcYRS) _High Tyrosine SOP; type: functional; settings: 30 µM; note: in the data most compounds retested in dose-response had high values
# T4 sequence (whole entry): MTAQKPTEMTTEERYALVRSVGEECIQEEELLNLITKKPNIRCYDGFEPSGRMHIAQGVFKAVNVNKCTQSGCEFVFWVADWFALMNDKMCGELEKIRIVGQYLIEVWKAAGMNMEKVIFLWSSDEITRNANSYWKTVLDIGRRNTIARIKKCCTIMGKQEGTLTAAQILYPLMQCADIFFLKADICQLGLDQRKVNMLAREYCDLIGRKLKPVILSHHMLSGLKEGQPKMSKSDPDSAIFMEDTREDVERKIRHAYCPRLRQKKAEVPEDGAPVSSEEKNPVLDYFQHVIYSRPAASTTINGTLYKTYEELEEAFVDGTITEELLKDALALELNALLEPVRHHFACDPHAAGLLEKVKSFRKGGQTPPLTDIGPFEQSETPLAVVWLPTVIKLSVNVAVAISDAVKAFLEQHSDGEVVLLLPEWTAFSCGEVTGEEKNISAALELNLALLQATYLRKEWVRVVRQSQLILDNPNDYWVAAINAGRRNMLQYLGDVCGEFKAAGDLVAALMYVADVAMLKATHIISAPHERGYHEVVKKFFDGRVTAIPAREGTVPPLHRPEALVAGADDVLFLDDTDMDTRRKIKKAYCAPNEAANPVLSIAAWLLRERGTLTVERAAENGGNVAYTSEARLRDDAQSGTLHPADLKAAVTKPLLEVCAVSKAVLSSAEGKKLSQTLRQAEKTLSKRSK
# [8] = target: T4, Tyrosyl-tRNA synthetase, putative (Trypanosoma cruzi (strain CL Brener)); assay: Trypanosoma cruzi tyrosyl tRNA synthetase (TcYRS) SOP; type: functional; settings: 30 µM
# [9] = target: Chromo domain-containing protein 1 (Saccharomyces cerevisiae (strain ATCC 204508 / S288c) (Baker's yeast)) (UniProt P32657); assay: ScCHD-1 Enzyme Inhibition Assay; type: functional; settings: 30 µM; note: in the data most compounds retested in dose-response had high values
# Chain of Chromo domain-containing protein 1 (Saccharomyces cerevisiae (strain ATCC 204508 / S288c) (Baker's yeast)) (P32657 whole entry, the tested form may be a part): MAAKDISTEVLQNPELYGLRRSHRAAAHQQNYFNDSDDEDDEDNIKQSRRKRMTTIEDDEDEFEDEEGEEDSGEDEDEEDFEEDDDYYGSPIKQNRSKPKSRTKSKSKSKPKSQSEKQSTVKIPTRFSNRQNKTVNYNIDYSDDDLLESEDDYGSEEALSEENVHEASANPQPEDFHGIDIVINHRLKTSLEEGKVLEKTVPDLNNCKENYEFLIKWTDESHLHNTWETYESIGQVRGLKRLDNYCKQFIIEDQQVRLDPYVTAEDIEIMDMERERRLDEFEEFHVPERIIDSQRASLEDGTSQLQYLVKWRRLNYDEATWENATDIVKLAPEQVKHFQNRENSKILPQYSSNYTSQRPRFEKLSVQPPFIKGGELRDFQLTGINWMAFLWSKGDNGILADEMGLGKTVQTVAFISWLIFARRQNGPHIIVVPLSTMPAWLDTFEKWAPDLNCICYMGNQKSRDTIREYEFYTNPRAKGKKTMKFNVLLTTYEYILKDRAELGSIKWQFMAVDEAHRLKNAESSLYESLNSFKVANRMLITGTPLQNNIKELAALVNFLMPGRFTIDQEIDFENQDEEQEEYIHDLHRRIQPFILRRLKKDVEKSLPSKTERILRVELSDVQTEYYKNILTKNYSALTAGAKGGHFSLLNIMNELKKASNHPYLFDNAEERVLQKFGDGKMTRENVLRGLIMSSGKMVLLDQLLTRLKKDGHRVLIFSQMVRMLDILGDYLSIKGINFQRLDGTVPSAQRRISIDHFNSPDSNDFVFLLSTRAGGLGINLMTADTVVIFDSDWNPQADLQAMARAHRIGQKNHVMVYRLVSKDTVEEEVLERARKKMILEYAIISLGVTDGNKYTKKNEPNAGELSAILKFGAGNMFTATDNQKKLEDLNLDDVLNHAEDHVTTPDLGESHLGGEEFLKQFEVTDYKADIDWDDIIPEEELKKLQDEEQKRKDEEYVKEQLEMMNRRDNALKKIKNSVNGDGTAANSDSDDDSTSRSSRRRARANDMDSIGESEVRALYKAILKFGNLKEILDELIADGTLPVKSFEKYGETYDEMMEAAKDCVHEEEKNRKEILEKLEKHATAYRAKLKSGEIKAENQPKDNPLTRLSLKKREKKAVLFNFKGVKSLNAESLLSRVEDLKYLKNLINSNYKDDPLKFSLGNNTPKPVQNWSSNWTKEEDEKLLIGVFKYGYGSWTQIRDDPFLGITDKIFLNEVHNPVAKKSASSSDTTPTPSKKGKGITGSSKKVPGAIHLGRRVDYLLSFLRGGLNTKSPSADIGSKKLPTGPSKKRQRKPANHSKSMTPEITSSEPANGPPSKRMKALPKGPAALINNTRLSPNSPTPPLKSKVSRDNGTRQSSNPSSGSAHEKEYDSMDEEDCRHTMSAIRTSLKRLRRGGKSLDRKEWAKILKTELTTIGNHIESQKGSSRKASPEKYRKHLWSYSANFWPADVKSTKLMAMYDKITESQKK
SMILES,Percent Effect [1] [%],Percent Effect [2] [%],Percent Effect [3] [%],Percent Effect [4] [%],Percent Effect (Trypanosoma cruzi) [%],Percent Effect [5] [%],Percent Effect [6] [%],Percent Effect (Homo sapiens) [%],Percent Effect [7] [%],Percent Effect [8] [%],Percent Effect [9] [%]
Cc1cc(C(=O)N2CCCCC2C)ccc1NCC(=O)N1CCOCC1 (stereo unspecified),-3.46,18.2,9.95,-0.936,8.8,5.69,15.5,29.1,-2.91,24.4,-5.86
O=C(CCN1CCC(C(=O)c2cc(F)ccc2F)CC1)NC1CC1,-5.55,5.26,2.46,2.22,-0.0974,-1.18,12.4,16.9,3.19,15.6,-3.85
COCCN1CCC(Cc2cncc(-c3ccc(C(=O)O)cc3)n2)C1 (stereo unspecified),-5.18,1.35,42.5,-3.43,-3.75,-2.55,3.43,12.6,1.07,1.3,-3.54
O=S(=O)(c1cccs1)N1CCCn2nnc(CN3CCCCC3)c2C1,-2.04,2.67,-7.89,2,2.7,-43.5,-0.513,-33.6,-1.04,2.5,-4.44
CC(NC(=O)NCCCN(C)S(C)(=O)=O)c1cccc(Cl)c1 (stereo unspecified),1.78,6.33,0.875,-4.21,-2.97,0.215,11.8,13.8,9.38,7.59,0.197
Cc1cc(C[S+]([O-])CC(=O)Nc2c(C)cccc2C)no1 (stereo unspecified),-7.01,18.2,15.8,7.26,0.187,4.63,2.03,5.44,8.74,9.76,-3.01
O=S(=O)(NCC1CCN(c2cnccn2)CC1)c1c(F)cccc1F,0.613,5.2,-0.808,-3.89,-5.82,9.68,5.74,8.19,3.17,6.41,-7.48
Cc1ccc(CN2CCc3ncnc(-c4cccnc4)c3CC2)o1,-3.48,-2.67,0.55,8.87,-0.772,-5.91,8.72,-10.7,2.08,0,-3.74
Cc1ccc(CC(=O)N2CC[C@@H]3CN(CCN(C)C)CCO[C@@H]3C2)cc1,-0.0347,8.11,9.51,-10.3,-7.33,2.87,19.7,4.98,4.32,5.13,-4.03
COc1ncccc1C(=O)NCC(C)Oc1cccnc1 (stereo unspecified),-3.65,5.41,1.52,2.58,0.386,1.91,4.83,-3.73,6.88,12.2,-3.26
c1cc(-c2cnccn2)cc(-c2ccn(CCN3CCCC3)n2)c1,-2.8,-21.6,3.09,2.06,-1.54,-10.9,6.9,0.332,14.3,7.32,-0.216
